AC50 and activity, negative = inhibition data for 66 compounds are collected here from PubChem BioAssay AID1851 (National Center for Advancing Translational Sciences (NCATS), 2009).

About 5,100 (32%) of roughly 16,000 compounds were called active. Not shown: some 25% with an inconclusive outcome. This is one part of the list. Unmarked numbers belong to inactive results. Calls follow the shape of the dose curve; as a rule, active = well fitted curve in the direction sought with a large enough effect; inconclusive = small, poorly fitted or top-dose-only effect, or effect the other way; inactive = no such curve, though single readings can be large or run the other way.
% is scaled to controls: 0 for no effect and ±100 for the full control effect.

Sequence of Cytochrome P450 3A4 (Homo sapiens) (P08684 whole entry, looked up): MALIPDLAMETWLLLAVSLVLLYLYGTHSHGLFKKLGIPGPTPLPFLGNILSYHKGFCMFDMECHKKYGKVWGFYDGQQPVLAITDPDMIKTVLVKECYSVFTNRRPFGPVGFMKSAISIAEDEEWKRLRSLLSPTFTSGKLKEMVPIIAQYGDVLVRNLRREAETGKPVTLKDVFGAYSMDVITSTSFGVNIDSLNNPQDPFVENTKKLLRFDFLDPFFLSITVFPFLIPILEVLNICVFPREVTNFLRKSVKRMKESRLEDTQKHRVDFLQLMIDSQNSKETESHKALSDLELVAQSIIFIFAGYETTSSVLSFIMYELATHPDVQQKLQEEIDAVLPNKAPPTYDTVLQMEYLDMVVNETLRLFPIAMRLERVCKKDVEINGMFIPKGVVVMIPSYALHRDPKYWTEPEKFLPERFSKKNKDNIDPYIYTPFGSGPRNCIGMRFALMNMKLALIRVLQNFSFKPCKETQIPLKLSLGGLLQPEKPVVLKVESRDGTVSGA

This experiment addresses Cytochrome P450 3A4 (Homo sapiens) (UniProt P08684). Put plainly: Cytochrome panel assay with activity outcomes. The conditions noted are these: recombinant CYP, pro-luciferin dealkylation, luminescence, p450-cyp3a4; series mostly up to 57.1 µM.
Broadly, the AC50 is the concentration at which the activity in the assay is half-maximal. As for `CCCCN(C)C(=O)c1coc(=O)c2ccccc12`, the AC50 result is “inactive”.

As for `CN(C)c1ncc2nc(-c3ccccc3)c(=O)n(CCc3ccccc3)c2n1`, the AC50 result is “inactive”.

In the case of `O=c1sc2ccccc2n1CCCOc1ccccc1`, the concentration at half-maximal activity (AC50) is 17.8 µM (active).

Turning to `Cc1noc(C)c1C(=O)N1CCC2(CCCN(C(=O)NC(C)C)C2)CC1`, the AC50 entry is “inactive”.

Turning to `Oc1ccccc1CNn1cnnc1`, the AC50 result was “inactive”.

Regarding `N#Cc1ccc(OC(=O)c2ccc(N=C(N)N)cc2)cc1`, the activity, negative = inhibition is -10.9% [at 11.4 µM].

Turning to `CN(C)CCCn1cc(C2=C(c3c[nH]c4ccccc34)C(=O)NC2=O)c2ccccc21`, the AC50 is 12.6 µM (active).

Turning to `COc1cccc(/C=N/NC(=O)c2nc(-c3ccccc3)cc(-c3ccccc3)n2)c1`, the AC50 entry was “inactive”.

In the case of `CCCS(=O)(=O)N1CCCC(C(=O)NCCCN2CCN(c3ccc(F)cc3)CC2)C1` (stereo unspecified), the activity, negative = inhibition is 14.9% [at 2.29 µM].

`CCCN1CCC(=NNC(=O)c2ccc(Br)o2)CC1`: the activity, negative = inhibition was 11.6% [at 2.29 µM].

Take `O=C(CCCNS(=O)(=O)c1cccc2nsnc12)NCCc1ccccc1`: the AC50 was 7.08 µM (active).

Take `Cc1nn2c(C)nc3sc4c(c3c2nc1=O)CC(C)(C)OC4`: the AC50 entry was “inactive”.

Consider `O=C(Nc1ccc(Cl)cc1Cl)c1cccc(N2C(=O)C=CC2=O)c1`, for which the AC50 was 1.26 µM (active).

Regarding `CCN1CCCC1CNC(=O)C(=O)Nc1ccccc1OC` (stereo unspecified), the AC50 result is “inactive”.

Turning to `Cc1noc(C)c1C(=O)N1CCC2(CCCN(C(c3ccccc3)c3ccccc3)C2)CC1`, the AC50 entry was “inactive”.

Turning to `C[C@@H](NCc1cc(Br)cc2[nH]c(=O)c(=O)[nH]c12)P(=O)(O)O`, the AC50 result is “inactive”.

`CCOC(=O)c1c(-c2ccc(C)o2)csc1NC(=S)NC(=O)N(C)C`: the AC50 is 15.8 µM (active).

As for `CCOC(=O)C1=C(CSc2nc3ccccc3s2)NC(=O)NC1c1cc(C)ccc1C` (stereo unspecified), the concentration at half-maximal activity (AC50) is 4.47 µM (active).

Turning to `O=c1[nH]c2[nH]c(=S)[nH]c(=S)c2[nH]1`, the activity, negative = inhibition was -17.9% [at 11.4 µM].

Regarding `COc1ccccc1-c1c(C)oc2c(CN3CCN(CCO)CC3)c(O)ccc2c1=O`, the AC50 result was “inactive”.

Consider `N#C/C(=C\c1ccc(O)c(O)c1)C(=O)c1ccc(O)c(O)c1`, for which the AC50 was 15.8 µM (active).

With `CCCN1C(=O)/C(=C/c2ccc(C)s2)SC1=Nc1ccc(OC)cc1`, the AC50 was 14.1 µM (active).

In the case of `COc1cccc(-c2ccc3ncnc(NCCc4c[nH]c5ccc(OC)cc45)c3c2)c1`, the AC50 was 1.26 µM (active).

`CN(C)CCNc1ncnc2c1sc1nc(N3CCOCC3)c3c(c12)CC(C)(C)SC3`: the AC50 entry is “inactive”.

`CN(C)CC/C=C1\c2ccccc2COc2ccccc21`: the AC50 entry is “inactive”.

`O=C(O)c1cc([N+](=O)[O-])ccc1NCCCc1ccccc1`: the AC50 result is “inactive”.

Turning to `Cc1ccc(-c2cc(-c3nnc(SCC(=O)NC(C)C(C)C)n3N)c3ccccc3n2)cc1` (stereo unspecified), the AC50 is 14.1 µM (active).

As to `Cc1cc2ccccc2n1CCNC(=O)C1CCCC1`, the concentration at half-maximal activity (AC50) is 4.47 µM (active).

Regarding `O=C(NCc1ccc2c(c1)OCO2)C1CC(=O)N(C2CCCC2)C1` (stereo unspecified), the AC50 is 4.47 µM (active).

Turning to `COc1ccc(CNc2ncnc3ccc(-c4ccoc4)cc23)c(OC)c1`, the AC50 was 3.16 µM (active).

For the compound `COc1ccc(CNc2ccnc(-c3ccccc3OC)n2)c(OC)c1`, the concentration at half-maximal activity (AC50) is 6.31 µM (active).

Regarding `Cc1ccnc(N)c1`, the AC50 result was “inactive”.

`COCC(=O)N1CCC[C@@]2(CCN(Cc3ccccc3OC)C2)C1`: the AC50 entry is “inactive”.

For `COc1nc(N)nc2c1ncn2[C@@H]1C[C@H](O)[C@@H](CO)O1`, the activity, negative = inhibition was -13.7% [at 11.4 µM].

On to `S=C(S)O[C@@H]1C[C@@H]2C[C@H]1[C@@H]1CCC[C@H]21`, for which the AC50 was 3.98 µM (active).

Consider `CCOC(=O)CCCN`, for which the activity, negative = inhibition is -12.7% [at 11.4 µM].

Take `CSc1nc(-c2ccc(C)cc2)nc(C(Cl)Cl)n1`: the AC50 entry was “inactive”.

Regarding `CCCCNC(=O)NS(=O)(=O)c1cnccc1Sc1ccc(Cl)cc1`, the activity, negative = inhibition is -25.5% [at 2.29 µM].

`Cn1cc(-c2nc3cnc(N4CCNCC4)nc3n(C)c2=O)c2ccccc21`: the AC50 is 20 µM (active).

On to `CC(=O)NNC(=O)C(O)(c1ccccc1)c1ccccc1`, for which the AC50 entry is “inactive”.

For `O=C(O)c1nnsc1-c1csnn1`, the activity, negative = inhibition was -19.7% [at 11.4 µM].

For the compound `O=[N+]([O-])c1cc(Cc2cc([N+](=O)[O-])c3cccnc3c2O)c(O)c2ncccc12`, the activity, negative = inhibition was -19.6% [at 11.4 µM].

Regarding `CC1CN(C(=S)NC(=O)c2ccc([N+](=O)[O-])cc2)CC(C)O1` (stereo unspecified), the activity, negative = inhibition is 2.57% [at 2.29 µM].

`COc1ccc(CNc2ncncc2-c2ccccc2C)c(OC)c1`: the AC50 was 0.398 µM (active).

Regarding `O=C(CNc1cccc(Cl)c1)c1ccc(Cl)cc1`, the AC50 entry is “inactive”.

Consider `NS(=O)(=O)c1cccc2c1c([N+](=O)[O-])cc1nc(O)c(O)nc12`, for which the AC50 result was “inactive”.

Take `NC(=O)C(=O)O`: the AC50 result was “inactive”.

For `COc1cc(Br)cc2cc(C(=O)NCC3CCCO3)c(=O)oc12` (stereo unspecified), the AC50 result is “inactive”.

Turning to `COc1cc(/C=C2/C(=N)N3C=CSC3=NC2=O)ccc1OCCCOc1c(C)cccc1C`, the AC50 was 20 µM (active).

For `CCC(=O)O[C@H](CC(=O)O)C[N+](C)(C)C`, the AC50 entry was “inactive”.

Turning to `COc1ccc(CCNC(=O)CCCCCN2C(=O)c3ccccc3C2=O)cc1`, the AC50 is 6.31 µM (active).

In the case of `COc1ccc(-c2nnn(CC(=O)NCCc3c[nH]c4ccccc34)n2)cc1OC`, the AC50 was 8.91 µM (active).

As for `Cc1ccc(Nc2nc(-c3sc(NC(=O)c4ccc([N+](=O)[O-])cc4)nc3C)cs2)cc1`, the concentration at half-maximal activity (AC50) was 10 µM (active).

For the compound `COC(=O)c1cc(NS(=O)(=O)c2ccc(N3CCCCC3)c([N+](=O)[O-])c2)cc(C(=O)OC)c1`, the AC50 was 2 µM (active).

Take `Cc1[nH]nc(N2CCCCCC2)c1[N+](=O)[O-]`: the AC50 entry was “inactive”.

In the case of `CCCC(=O)Nc1ccc2nc(SCC(=O)Nc3ccc(N4CCOCC4)c(Cl)c3)sc2c1`, the AC50 is 1.41 µM (active).

Take `O=C(Cn1ccc(=O)[nH]c1=O)Nc1ccc(C(=O)O)c(O)c1`: the activity, negative = inhibition is -4.95% [at 11.4 µM].

Consider `O=c1c(-c2cccs2)nc2cncnc2n1Cc1ccc(F)cc1`, for which the AC50 was 12.6 µM (active).

As for `CC1CCCCN1c1nc(-c2ccncc2)nc2ccccc12` (stereo unspecified), the AC50 was 0.631 µM (active).

On to `Cc1cc(C)cc(N(CC(=O)NCCSc2ccccn2)S(=O)(=O)c2ccccc2)c1`, for which the AC50 is 3.98 µM (active).

For the compound `CC(=O)c1c(O)c(C)c(-c2ccccc2)n(-c2ccccc2)c1=O`, the AC50 entry was “inactive”.

Consider `COCC(=O)N1CCC2(CC1)CN(Cc1ccccc1OC)C2`, for which the AC50 result was “inactive”.

Regarding `COC(=O)[C@@]1(Cc2ccccc2)[C@H]2c3cc(C(=O)N4CCCC4)n(Cc4ccc(C)o4)c3C[C@H]2CN1C(=O)c1ccccc1`, the AC50 is 2 µM (active).

`CC(C)=C[C@H]1[C@@H](COC(=O)c2ccccc2Cl)C1(C)C`: the activity, negative = inhibition is -18.7% [at 11.4 µM].

Regarding `C[C@H](NC[C@H](O)CP(=O)(O)Cc1ccccc1)c1ccc(Cl)c(Cl)c1`, the AC50 entry was “inactive”.

For `Cc1ccccc1CS(=O)(=O)Cc1ccc(C(=O)NCc2cccnc2)o1`, the AC50 was 0.891 µM (active).
